Measurements reported in PubChem BioAssay AID652162 (Broad Institute, 2013).
Screen size: about 350,000 compounds; about 840 (0.24%) were called active. The list comes from a sample in which actives are over-represented; it also holds similar structures and randomly drawn compounds. A number with no mark means an inactive call. Cut-off read from the data, not from the text of the source: active = inhibition above about 10%; inactive = the rest.

The compounds below were run against Toxin B (Clostridioides difficile) (UniProt P18177) (assay: TcdB glycohydrolase inhibitors, primary screen, biochemical, single point, plate reader (AID 652162)). Conditions: TcdB glycohydrolase enzymatic assay, at 9.99 µM, active compounds read high.
Chain of Toxin B (Clostridioides difficile) (P18177 whole entry, looked up): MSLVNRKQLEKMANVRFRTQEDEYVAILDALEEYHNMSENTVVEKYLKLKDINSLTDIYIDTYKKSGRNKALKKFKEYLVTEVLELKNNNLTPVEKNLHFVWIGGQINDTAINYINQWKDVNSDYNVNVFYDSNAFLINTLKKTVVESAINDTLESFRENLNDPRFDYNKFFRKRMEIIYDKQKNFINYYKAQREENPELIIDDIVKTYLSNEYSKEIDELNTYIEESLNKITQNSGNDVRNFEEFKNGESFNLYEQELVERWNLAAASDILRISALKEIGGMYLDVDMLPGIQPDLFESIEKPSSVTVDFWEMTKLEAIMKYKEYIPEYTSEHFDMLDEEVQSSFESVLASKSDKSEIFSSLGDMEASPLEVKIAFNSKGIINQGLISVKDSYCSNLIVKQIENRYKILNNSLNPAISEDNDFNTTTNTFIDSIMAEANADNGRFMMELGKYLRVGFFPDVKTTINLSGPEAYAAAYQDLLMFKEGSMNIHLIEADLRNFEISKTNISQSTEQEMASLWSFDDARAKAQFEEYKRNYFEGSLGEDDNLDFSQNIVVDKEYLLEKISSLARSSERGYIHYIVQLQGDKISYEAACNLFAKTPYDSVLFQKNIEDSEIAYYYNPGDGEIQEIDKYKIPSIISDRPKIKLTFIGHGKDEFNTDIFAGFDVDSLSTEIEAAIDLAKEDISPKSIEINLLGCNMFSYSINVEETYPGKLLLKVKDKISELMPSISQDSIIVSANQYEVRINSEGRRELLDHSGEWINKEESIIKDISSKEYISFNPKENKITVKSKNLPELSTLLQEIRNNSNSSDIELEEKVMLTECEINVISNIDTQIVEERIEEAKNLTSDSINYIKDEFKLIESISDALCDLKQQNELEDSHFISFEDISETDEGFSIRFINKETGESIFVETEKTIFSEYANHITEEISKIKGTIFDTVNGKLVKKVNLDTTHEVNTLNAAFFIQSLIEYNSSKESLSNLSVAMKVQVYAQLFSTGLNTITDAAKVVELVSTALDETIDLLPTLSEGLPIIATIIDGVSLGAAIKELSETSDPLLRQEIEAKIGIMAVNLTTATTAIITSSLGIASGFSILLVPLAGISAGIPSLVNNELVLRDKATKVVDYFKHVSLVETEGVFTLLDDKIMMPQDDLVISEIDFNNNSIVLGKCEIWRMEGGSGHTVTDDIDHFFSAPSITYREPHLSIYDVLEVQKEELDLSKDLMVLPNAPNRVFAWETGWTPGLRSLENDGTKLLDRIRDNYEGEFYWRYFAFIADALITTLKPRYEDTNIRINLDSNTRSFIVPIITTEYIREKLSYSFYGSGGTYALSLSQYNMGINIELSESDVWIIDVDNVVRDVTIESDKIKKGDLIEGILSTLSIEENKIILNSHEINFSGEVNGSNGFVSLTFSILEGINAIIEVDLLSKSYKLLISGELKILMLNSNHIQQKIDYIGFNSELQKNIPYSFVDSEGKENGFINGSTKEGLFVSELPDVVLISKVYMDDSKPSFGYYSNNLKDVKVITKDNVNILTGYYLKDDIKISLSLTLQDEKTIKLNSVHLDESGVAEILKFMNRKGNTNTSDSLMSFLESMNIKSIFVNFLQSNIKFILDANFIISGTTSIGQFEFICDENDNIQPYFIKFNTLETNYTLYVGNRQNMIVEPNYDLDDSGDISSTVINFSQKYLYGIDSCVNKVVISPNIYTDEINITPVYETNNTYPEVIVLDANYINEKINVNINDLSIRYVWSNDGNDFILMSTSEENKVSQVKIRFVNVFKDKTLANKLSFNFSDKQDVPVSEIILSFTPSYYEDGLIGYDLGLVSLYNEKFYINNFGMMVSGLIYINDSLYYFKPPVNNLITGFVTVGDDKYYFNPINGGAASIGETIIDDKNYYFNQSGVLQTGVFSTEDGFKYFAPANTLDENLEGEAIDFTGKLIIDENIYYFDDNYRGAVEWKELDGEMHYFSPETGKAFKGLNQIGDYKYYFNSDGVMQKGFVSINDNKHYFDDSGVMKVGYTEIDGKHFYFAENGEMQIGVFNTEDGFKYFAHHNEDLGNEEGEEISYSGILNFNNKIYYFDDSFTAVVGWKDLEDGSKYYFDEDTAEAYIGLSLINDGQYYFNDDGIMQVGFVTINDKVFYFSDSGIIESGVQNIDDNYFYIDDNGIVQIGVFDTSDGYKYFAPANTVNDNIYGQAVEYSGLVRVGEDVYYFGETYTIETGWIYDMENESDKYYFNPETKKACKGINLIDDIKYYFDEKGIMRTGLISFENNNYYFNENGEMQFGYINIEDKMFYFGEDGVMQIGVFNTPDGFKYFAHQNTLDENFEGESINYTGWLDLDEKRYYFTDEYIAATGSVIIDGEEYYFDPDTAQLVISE
`CCS(=O)(=O)N1CCC2(CC1)CN(Cc1ccc3c(c1)OCO3)[C@H](CO)c1[nH]c3cc(OC)ccc3c12` showed an inhibition of 0.545%.
`N#C[C@H]1[C@@H](c2ccccc2C2=CCCCC2)[C@H](CO)N1C(=O)c1ccccn1` gave an inhibition of -7.67%.
`CO[C@H]1O[C@H](CO)[C@@H](OC(=O)Nc2ccc(C(F)(F)F)cc2)[C@H](OC(=O)Nc2ccc3c(c2)OCO3)[C@H]1OC(=O)Nc1ccc2c(c1)OCO2` showed an inhibition of 0.426%.
With `COC(=O)[C@@H]1[C@@H](CO)[C@@H]2Cn3c(ccc(-c4ccc(OC)cc4)c3=O)[C@@H]2N1C` the inhibition was -0.952%.
`CCC1(CC)C(=O)C2=C3C1[C@H](C(=O)OC)C=C(C(=O)OC)C[C@H]3[C@H]1C(=O)N(Cc3ccccc3)C(=O)[C@H]1[C@H]2C` (stereo partly specified) showed an inhibition of 0.94%.
With `CCOC(=O)CNC(=O)CSc1ncccc1-c1nc2ccccc2[nH]1` the inhibition was -7.68%.
`CCCC(=O)N1CC2(CCN(C(=O)C3CC3)CC2)c2c(n(C)c3cc(OC)ccc23)[C@H]1CO` showed an inhibition of -0.231%.
For `CCc1ccc(N2CC(O)=C(c3nc4ccccc4c(=O)[nH]3)C2=N)cc1`, the inhibition was 2.4%.
`C=CCC1=C/C(=C\c2c(N)n3nc(CC(=O)N4CCOCC4)sc3nc2=O)C=C(OC)C1=O` was tested, and the inhibition was -3.86%.
With `Cn1c(=O)[nH]c(=O)c2c1[nH]c(=S)n2Cc1ccccc1` the inhibition was 20.2% (active).
In the case of `CCOC(=O)C1CCN(Cc2c(C(=O)N3CCOCC3)nc3c(C)cccn23)CC1`, the inhibition is reported as 1.15%.
Compound `COc1ccccc1CNC(=O)C[C@@H]1CC[C@H]2[C@@H](COc3ccc(NS(=O)(=O)c4ccc(C)cc4)cc3C(=O)N2C)O1` has an inhibition of 0.867%.
Work on `O=C(CCN1CCCCC1)N[C@H]1CC[C@H](CCNS(=O)(=O)c2ccc(F)cc2)O[C@@H]1CO` yielded an inhibition of 0.554%.
Work on `CCS(=O)(=O)Nc1ccc2c(c1)C(=O)N(C)C[C@@H](OC)[C@@H](C)CN(C(=O)COC)[C@H](C)CO2` yielded an inhibition of -1.04%.
`Cc1ccc(-c2cnc3c(c2)C(=O)N([C@H](C)CO)C[C@@H](C)[C@H](CN(C)Cc2ccccc2C(=O)O)O3)cc1` showed an inhibition of 0.061%.
`COc1ccc(S(=O)(=O)N(C)C[C@@H]2Oc3ccc(NC(=O)C4CC4)cc3CC(=O)N([C@@H](C)CO)C[C@@H]2C)cc1` showed an inhibition of 0.342%.
In the case of `C[C@H](CO)N1C[C@H](C)[C@H](CN(C)S(=O)(=O)c2ccccc2C#N)OCc2cn(nn2)CCCC1=O`, the inhibition is reported as -0.086%.
Work on `N#C[C@@H]1[C@H](c2ccccc2-c2cccc(F)c2)[C@@H](CO)N1C(=O)CN1CCOCC1` yielded an inhibition of -0.655%.
`O=C(N[C@H]1C=C[C@@H](CC(=O)N2CCc3ccccc3C2)O[C@@H]1CO)C1CCOCC1` showed an inhibition of 1.24%.
For `CCCNC(=O)C[C@H]1C[C@@H]2c3cc(NC(=O)NC4CCCC4)ccc3O[C@@H]2[C@@H](CO)O1`, the inhibition was -0.087%.
In the case of `COC(=O)C1=C[C@@H](C(=O)OC)[C@@H]2C3=C(C(=O)[C@]2(C)NC(=O)c2ccccc2)[C@H](C)n2c(=O)n(C)c(=O)n2[C@@H]3C1`, the inhibition is reported as 11.2% (active).
With `COCCN(C(=O)C(C)C)c1nnc(-c2ccc(C(C)(C)C)cc2)s1` the inhibition was 10.1% (active).
For `CCOC(=O)C1=CC[C@@H](c2ccncc2)N(S(=O)(=O)c2ccc(C)cc2)C1`, the inhibition was 3.35%.
Compound `C[C@@H]1CN([C@H](C)CO)C(=O)c2cc(C3=CCCC3)cnc2O[C@H]1CN(C)C` has an inhibition of 0.146%.
`O=C(Cc1ccccc1)N1C[C@@H]2[C@H](c3ccccc31)[C@@H](CO)N2C(=O)Nc1ccc(F)cc1` gave an inhibition of 1.65%.
Work on `O=C(Nc1ccc(F)cc1)N[C@H]1CC[C@H](CCn2cc(-c3ccc(F)cc3)nn2)O[C@@H]1CO` yielded an inhibition of -2.54%.
With `COCC(=O)Nc1ccc2c(c1)C(=O)N(C)C[C@H](OC)[C@@H](C)CN(C(=O)c1cnccn1)[C@H](C)CO2` the inhibition was 0.644%.
`COc1ccc2c3c([nH]c2c1)[C@@H](CO)N(C(=O)CC1CC1)CC31CCN(Cc2cccnc2)CC1` showed an inhibition of 0.524%.
`COc1cccc(-n2c(=S)sc3c(=O)n(-c4ccccc4OC)c(SCC4OCCO4)nc32)c1` was tested, and the inhibition was 1.51%.
In the case of `C[C@H](CO)N1C[C@H](C)[C@@H](CN(C)C(=O)Nc2cccc3ccccc23)Oc2c(NS(=O)(=O)c3ccccc3)cccc2C1=O`, the inhibition is reported as -1.06%.
Compound `Nc1nnn(CC(=O)N/N=C/c2ccccc2)n1` has an inhibition of 1.05%.
`COc1ccccc1S(=O)(=O)N1CC[C@@H]2[C@H]1c1cc(-c3ccccc3)ccc1N[C@@H]2CO` showed an inhibition of -0.443%.
Compound `CCCC(=O)Nc1ccc2c(c1)C(=O)N(C)C[C@H](OC)[C@H](C)CN(CCc1ccccc1)[C@H](C)CO2` has an inhibition of 0.195%.
For `COc1ccccc1N1CC(O)=C(c2nc3ccccc3s2)C1=N`, the inhibition was 14.9% (active).
For `COc1ccc2c3c(n(C)c2c1)[C@H](CO)N(C(C)=O)CC31CN(C(=O)c2cnccn2)C1`, the inhibition was 0.415%.
`CC(C)NC(=O)N1[C@H](CO)[C@H](c2ccccc2)C12CN(C(=O)Cc1ccccc1)C2` showed an inhibition of -9.73%.
For `COc1cccc(OC)c1C(=O)NC(=S)NCc1ccco1`, the inhibition was 1.13%.
Work on `C[C@@H]1CCCCO[C@H](CN(C)C(=O)Nc2cccc3ccccc23)[C@H](C)CN([C@@H](C)CO)C(=O)c2cc(NC(=O)CCCN(C)C)ccc2O1` yielded an inhibition of -0.333%.
`COc1cc(/C=C2\C(=N)N3N=C(CC(=O)N4CCOCC4)SC3=NC2=O)cc(OC)c1OC` gave an inhibition of 0.211%.
`COc1cccc2cc(C(N)=O)/c(=N\NC(=O)c3ccccc3)oc12` gave an inhibition of -0.164%.
For `C[C@H]1CN([C@@H](C)CO)C(=O)c2cc(C#Cc3ccccc3F)cnc2O[C@@H]1CN(C)C(=O)C1CC1`, the inhibition was -2.35%.
With `COC(=O)C[C@H]1CC[C@H]2[C@@H](COc3ccc(NC(=O)C4CC4)cc3C(=O)N2C)O1` the inhibition was 0.647%.
With `Nc1nnn(CC(=O)N/N=C/c2ccc(O)cc2)n1` the inhibition was 13.2% (active).
Work on `O=C(COC(=O)c1cccnc1Cl)NC(=O)NC1CCCCC1` yielded an inhibition of 1.25%.
With `CC(=O)C1=CCC(c2ccccc2)N(S(=O)(=O)c2ccc(C)cc2)C1` (stereo unspecified) the inhibition was 13.2% (active).
For `O=C(C[C@@H]1C[C@@H]2c3cc(NS(=O)(=O)c4ccc(F)cc4)ccc3O[C@@H]2[C@H](CO)O1)NCc1cc(F)ccc1F`, the inhibition was -0.254%.
In the case of `CCS(=O)(=O)N1CCC2(CC1)CN(S(=O)(=O)c1ccc(C)cc1)[C@H](CO)c1[nH]c3cc(OC)ccc3c12`, the inhibition is reported as -1.12%.
With `COc1ccccc1NC(=O)N1CC(=O)N2[C@H](C1)[C@H](c1ccc(C#Cc3ccccc3)cc1)[C@@H]2CO` the inhibition was 0.309%.
For `COCC(=O)N1CC[C@@H]2[C@@H](CO)Nc3ccc(-c4ccc(C(=O)N(C)C)cc4)cc3[C@@H]21`, the inhibition was -1.67%.
`COC(=O)Cc1ccc(NC(=S)NCc2ccco2)cc1` was tested, and the inhibition was 16% (active).
Compound `C[C@@H]1CCCCO[C@@H](CN(C)C(=O)NC2CCCCC2)[C@@H](C)CN([C@@H](C)CO)C(=O)c2cc(NC(=O)C3CCCCC3)ccc2O1` has an inhibition of 0.287%.
`C[C@H](O)C#Cc1ccc([C@@H]2[C@@H](CO)N3CCCCN(C(=O)c4ccncc4)C[C@@H]23)cc1` showed an inhibition of 0.304%.
With `CO[C@H]1CN(C)C(=O)c2cc(NS(=O)(=O)CC(F)(F)F)ccc2OC[C@H](C)N(C(=O)c2ccc3c(c2)OCO3)C[C@H]1C` the inhibition was 0.021%.
For `COc1cccc2cc(/C(C)=N/NC(=O)c3ccco3)oc12`, the inhibition was 14% (active).
Compound `Cc1ccccc1S(=O)(=O)NCC[C@@H]1CC[C@H](NC(=O)C2CCCCC2)[C@@H](CO)O1` has an inhibition of 0.652%.
In the case of `C/C(=N\NC(=O)COc1c(C)cccc1C)c1cccs1`, the inhibition is reported as 0.614%.
For `O=C(NC1CCN(C(=S)Nc2ccc(Cl)cc2)CC1)C1CCCCC1`, the inhibition was -0.645%.
Compound `N#C[C@H]1N[C@H](CO)[C@H]1c1ccc(-c2cccc(F)c2)cc1` has an inhibition of -1.58%.
With `COc1ccc(NC(=O)N[C@H]2CC[C@@H](CCNC(=O)c3cc(Cl)cc(Cl)c3)O[C@H]2CO)cc1` the inhibition was -0.154%.
In the case of `O=C(C[C@H]1C[C@H]2c3cc(NC(=O)c4ccc5c(c4)OCO5)ccc3O[C@H]2[C@@H](CO)O1)NCc1cccc(F)c1`, the inhibition is reported as 15.2% (active).
With `O=C(C[C@@H]1C[C@@H]2c3cc(NC(=O)Nc4ccc(F)cc4)ccc3O[C@@H]2[C@H](CO)O1)NCC(F)(F)F` the inhibition was 0.33%.
Compound `CO[C@@H]1CC[C@@H]2CCOc3c(C#N)cccc3C(=O)N(C)C[C@@H](C)C(=O)N(C)C[C@@H]1O2` has an inhibition of -0.159%.
Compound `COc1ccc(S(=O)(=O)Nc2ccc3c(c2)C(=O)N([C@H](C)CO)C[C@@H](C)[C@H](CN(C)C(=O)c2ccncc2)OCCCC[C@@H](C)O3)cc1` has an inhibition of 1.52%.
In the case of `O=C(NN=C1CCC(=NNC(=O)c2cccnc2)CC1)c1cccnc1`, the inhibition is reported as 54% (active).
In the case of `C[C@@H]1CN([C@H](C)CO)C(=O)c2cc(NS(C)(=O)=O)ccc2O[C@@H]1CN(C)S(C)(=O)=O`, the inhibition is reported as 0.537%.
`Cc1ccc(S(=O)(=O)N(C)C[C@@H]2OCCCC[C@@H](C)Oc3ccc(NC(=O)Nc4ccc(C(F)(F)F)cc4)cc3C(=O)N([C@@H](C)CO)C[C@@H]2C)cc1` gave an inhibition of -1.2%.
`COC1=C/C(=C/c2c(N)n3nc(CC(=O)N4CCOCC4)sc3nc2=O)C=CC1=O` was tested, and the inhibition was 11.3% (active).
Work on `CC(C)NC(=O)Nc1ccc2c(c1)C(=O)N([C@@H](C)CO)C[C@H](C)[C@@H](CN(C)C)O2` yielded an inhibition of 0.811%.
With `CCOC(=O)C1=CCC(c2ccc(F)cc2)N(S(=O)(=O)c2ccc(C)cc2)C1` (stereo unspecified) the inhibition was 1.19%.
In the case of `CN(C)c1ccc(-c2nnc(-c3cccnc3)o2)cc1`, the inhibition is reported as 0.383%.
Compound `CN1C(=O)c2cc(NC(=O)Nc3ccccc3F)ccc2OC[C@H]2O[C@H](CC(=O)NCc3ccc(-c4ccccc4)cc3)CC[C@H]21` has an inhibition of -0.392%.
